Source: PubChem (National Center for Advancing Translational Sciences (NCATS))
Rows were chosen to be rich in hits. Some 12% of all compounds tested hit in one or more screens of this group.
JMJD2A Tudor inh: qHTS Assay for Inhibitors of JMJD2A-Tudor Domain; AlphaScreen JMJD2A-Tudor / H3K4me3 peptide binding; AID 504339, 2011; Potency, µM (series often up to 114 µM), for inactives: top-dose activity change, negative = inhibition, actives largely listed as inhibitors; Lysine-specific demethylase 4A (Homo sapiens), O75164; actives 4.4% (n = 390,000); also: % is scaled to controls: 0 for no effect and ±100 for the full control effect; nearly all actives have a fitted effect of over 50% in size
HP1b binding inh: HTS for Inhibitors of HP1-beta Chromodomain Interactions with Methylated Histone Tails; actives 0.56% (n = 390,000); AlphaScreen HP1-beta / biotin-H3K9me3 peptide binding; Potency, µM (series often up to 114 µM), for the others: at the top dose activity change, negative = inhibition, most hits filed as inhibitors; also: nearly all actives have a fitted effect of over 70% in size
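AlphaScreen: HP1-beta (50 nM) preformed 30 min with biotin-H3(1-18)K9me3 peptide (50 nM) in PBS pH 7.4, 0.01% Tween-20. Compound added for 30 min at RT, then streptavidin donor/nickel chelate acceptor beads (10 ug/mL) for 30 min.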
BAZ2B inh: qHTS Assay for Inhibitors of BAZ2B; AlphaScreen BAZ2B-H3K14Ac peptide displacement; Potency, µM (top dose mostly 114 µM), for the others: top-dose activity change, negative = inhibition, hits mostly inhibitors; actives 4.4% (n = 360,000); also: % is scaled to controls: 0 for no effect and ±100 for the full control effect; nearly all actives have a fitted effect of over 60% in size
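In this displacement format the biotinylated H3(5-23) peptide acetylated at Lys14 serves as ligand at 50 nM, with BAZ2B at 50 nM in PBS pH 7.4 containing 0.01% Tween-20. Donor and acceptor beads are 10 ug/mL final.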
Sfp PPTase inh: qHTS Assay for Inhibitors of Bacillus subtilis Sfp phosphopantetheinyl transferase (PPTase) | Biochemical Sfp PPTase activity, qHTS | Potency, µM, inactives show largest response in the series, negative = inhibition, most hits filed as inhibitors | actives 3.5% (n = 310,000) | AID 1490, 2009;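 also: the enzyme is Sfp with the accession as filed and its product quenches rhodamine fluorescence; 0% = enzyme reaction without inhibitor and -100% = no enzyme wells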
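Sfp 15 nM + cpd, 15 min RT; start w/ rhodamine-CoA 5 uM, BHQ-2-YbbR 12.5 uM (final); 50 mM Hepes pH 7.6, 10 mM MgCl2, 0.01% NP-40, 0.01% BSA; read 525/598 nm at 0 and 30 min.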
G9a inh: qHTS Assay for Inhibitors of Histone Lysine Methyltransferase G9a; Histone-lysine N-methyltransferase EHMT2 (Homo sapiens), Q96KQ7; G9a H3K9 monomethylation, AlphaScreen, 2 h; Potency, µM (highest dose often 102 µM), without a hit: top-dose activity, negative = inhibition, hits mostly inhibitors; actives 8.8% (n = 350,000); AID 504332, 2011; also: % is scaled to controls: 0 for no effect and ±100 for the full control effect; nearly all actives have a fitted effect of over 75% in size
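AlphaScreen detection with an anti-monomethyl H3K9 antibody quantified product after a 2 h room-temperature reaction containing 500 nM biotinylated H3K9 peptide, 20 µM SAM and 20 nM enzyme, which had been preincubated 15 min with compound.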
L3MBTL1 block: qHTS Assay for the Inhibitors of L3MBTL1. Potency, µM (highest dose often 57.1 µM), for inactives: at the top dose activity, negative = inhibition, most hits filed as inhibitors. AlphaScreen L3MBTL1–H3K9me1 peptide binding. actives 0.66% (n = 230,000); also: % is scaled to controls: 0 for no effect and ±100 for the full control effect; nearly all actives have a fitted effect of over 60% in size
Target sequence (Q9Y468 whole entry, looked up): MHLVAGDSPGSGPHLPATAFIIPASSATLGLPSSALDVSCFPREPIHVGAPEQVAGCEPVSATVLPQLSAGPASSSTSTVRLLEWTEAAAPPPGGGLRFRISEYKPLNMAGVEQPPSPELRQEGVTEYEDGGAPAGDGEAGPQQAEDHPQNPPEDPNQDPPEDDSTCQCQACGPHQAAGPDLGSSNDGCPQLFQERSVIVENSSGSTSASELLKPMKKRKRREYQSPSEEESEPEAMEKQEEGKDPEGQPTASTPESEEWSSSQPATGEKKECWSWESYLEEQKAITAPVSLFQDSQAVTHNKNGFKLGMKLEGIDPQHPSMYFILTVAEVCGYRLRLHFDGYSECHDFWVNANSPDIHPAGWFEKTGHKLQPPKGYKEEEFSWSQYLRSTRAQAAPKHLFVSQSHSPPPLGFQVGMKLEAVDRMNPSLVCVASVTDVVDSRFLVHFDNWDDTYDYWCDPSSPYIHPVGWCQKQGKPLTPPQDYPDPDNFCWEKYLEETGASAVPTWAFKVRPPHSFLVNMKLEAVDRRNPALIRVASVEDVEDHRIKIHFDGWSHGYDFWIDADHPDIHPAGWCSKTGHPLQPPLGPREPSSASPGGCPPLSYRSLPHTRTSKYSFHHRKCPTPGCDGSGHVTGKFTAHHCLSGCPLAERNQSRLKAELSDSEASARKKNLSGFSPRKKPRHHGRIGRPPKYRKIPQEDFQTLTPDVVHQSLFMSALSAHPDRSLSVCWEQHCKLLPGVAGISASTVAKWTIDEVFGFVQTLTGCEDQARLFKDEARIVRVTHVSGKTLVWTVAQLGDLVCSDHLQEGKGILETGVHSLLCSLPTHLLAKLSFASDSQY
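L3MBTL1 (50 nM) pre-complexed 30 min with biotinylated H3(1-15)K9me1 peptide (75 nM), then compounds added for 30 min at room temperature; AlphaScreen streptavidin donor/nickel chelate acceptor beads (10 ug/mL final) read after 30 min dark incubation.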
* = called active by the depositor; ? = inconclusive; nt = not tested or not shown; ! = repeats disagree; [ ] = another dose, or the depositor's remark. Calls follow the shape of the dose curve; as a rule, active = well fitted curve in the direction sought with a large enough effect; inconclusive = small, poorly fitted or top-dose-only effect, or another doubt; inactive = no such curve, though single readings can be large; an effect the other way counts as inactive or inconclusive. Potency is read from the fitted curve at half-maximal effect.

SMILES	JMJD2A Tudor inh	HP1b binding inh	BAZ2B inh	Sfp PPTase inh	G9a inh	L3MBTL1 block
Cn1ccnc1P(=S)(c1nccn1C)N1CCOCC1	35.5µM*	?	?	?	?	-2.3%
Cc1ccc(S(=O)(=O)N2CN3CCN(C3)C2)cc1	-12.2%	24.3%	-1.1%	12.6%	-8.0%[59 µM]	0.9%
CCS(=O)(=O)N1CCN(C2CCC(C)CC2)CC1 (configuration not stated)	6.31µM*	?	56.2µM*	-22.7%	5.62µM*	6.2%
CCN(CC)P(=O)(Nc1ccc([N+](=O)[O-])cc1)c1c(C)nn(CCC#N)c1NC(=O)c1ccc(Cl)cc1Cl (configuration not stated)	-7.7%	12.8%	?	10.7%	-4.2%	nt
Cc1ccc(CC(=O)N2CCN(Cc3ccccc3)CC2)cc1	-9.8%	58.0%	-20.9%	20.7%	-51.7%	-1.5%
O=C(O)C(Cc1cnc[nH]1)NS(=O)(=O)c1ccc(Br)cc1 (configuration not stated)	10µM*	2.5%	-6.8%	-23.9%	39.8µM*	nt
COc1cc(/C=C(/C)[N+](=O)[O-])ccc1OCc1ccccc1Cl	-27.8%	-0.6%	?	14.1µM*	10µM*	-15.3%
CN1Cc2c(ccc3c2OCO3)C2C(O)Cc3cc4c(cc3C21)OCO4 (configuration not stated)	nt	nt	nt	30.5%	nt	nt
CCN(CC)Cc1cc(Nc2ccnc3cc(Cl)ccc23)ccc1O	-28.1%	17.5%	50.1µM*!	6.6%	?	-14.3%
Cc1cc(/C=C2\C(=O)NC(=O)N(c3ccc(Cl)cc3)C2=O)c(C)n1-c1cccc(C(=O)O)c1	?	-2.5%	-38.8%	-8.9%	-6.5%[2.33 µM]	nt
FC(F)(F)c1ccc(CNCCc2ccc3c(c2)OCO3)cc1	56.2µM*	-18.8%	79.4µM*	79.4µM*	22.4µM*	nt
CCCN(CCC)[C@@H]1CCc2c(F)ccc(O)c2C1	nt	nt	nt	nt	50.1µM*	nt
COc1ccc(NC(=S)NC(NC(=O)CF)C(Cl)(Cl)Cl)c([N+](=O)[O-])c1 (configuration not stated)	2.8%	15.3%	?	-5.8%	10µM*	-3.8%
COc1ccc(C)cc1NC(=O)c1cccn(Cc2cccc([N+](=O)[O-])c2)c1=O	-13.0%	35.8%	-11.0%	nt	-22.4%[59 µM]	nt
CCCCCCC(=O)N/N=C/c1c(O)n(CCc2ccccc2)c(=O)[nH]c1=O	-19.3%	35.4%	3.9%	28.7%	-3.4%	-4.0%
CCn1nc(-c2cccs2)nc2c(=O)n(C)c(=O)nc1-2	-8.6%	29.2%	-11.5%	-5.0%	17.8µM*	?
c1ccc(C2(N3CCCCC3)CCCCC2)cc1	-26.9%	42.4%	nt	nt	nt	-23.9%
C=C/C(=C/C(=O)C[C@H](C)C[C@@H](C)CC[C@H](O)[C@H](C)C(=O)C[C@@H](O)[C@H](C)[C@@H](C)OC(=O)C[C@@H](O)C1=C(C)C(=O)OC1=O)CC	nt	nt	nt	-9.4%	-42.2%[2.33 µM]	nt
COc1cccc(N2CCN(C(=O)C3CCCN(S(=O)(=O)c4ccc5c(c4)oc(=O)n5C)C3)CC2)c1 (configuration not stated)	-19.4%	8.2%	-14.2%	-2.0%	-7.2%	nt
COc1cccc(-n2c(CN3CCN(C)CC3)nc3ccc([N+](=O)[O-])cc3c2=O)c1	-17.4%	1.9%	-33.4%	7.94µM*	?	-5.2%
CCCN1CCO[C@@H]2c3cc(O)ccc3OC[C@@H]21	nt	nt	nt	56.2µM*	nt	nt
Cc1nc2cc(F)ccc2n1C1CCN(Cc2nnnn2CCc2ccccc2)CC1	-35.4%[57.1 µM]	-5.6%	56.2µM*	-0.3%	-15.6%[59 µM]	nt
Cc1cc(C)cc(N2C(=O)NC(=O)/C(=C\c3cccn3-c3ccc(Cl)cc3)C2=O)c1	-8.7%	16.3%	-3.8%	-1.5%	-24.0%[59 µM]	28.2%
COc1ccccc1/C=C1\C(=O)NC(=S)N(c2ccccc2)C1=O	28.2µM*	25.7%	-24.2%	44.7µM*	28.2µM*	nt
[N-]=[N+]=CC(=O)OCC(N)C(=O)O (configuration not stated)	nt	nt	nt	-8.8%	nt	nt
SMILES	JMJD2A Tudor inh	HP1b binding inh	BAZ2B inh	Sfp PPTase inh	G9a inh	L3MBTL1 block
COc1cc(CN2CC=C(c3ccc(F)cc3)CC2)cc(OC)c1	5.6%	49.3%	1.8%	-1.1%	nt	-1.8%
O=C(CNC(=O)c1cccs1)NCC(=O)OCC(=O)c1ccc([N+](=O)[O-])cc1	-4.5%	-1.7%	nt	?	44.7µM*	nt
Cc1cc(/C=C2\C(=O)NC(=O)N(c3ccc(Br)cc3)C2=O)c(C)n1-c1cc(C(=O)O)cc(C(=O)O)c1	22.4µM*	?	56.2µM*	-1.8%	20µM*	nt
O=S1(=O)N(Cc2ccccc2)CCCN1Cc1ccc(F)cc1Cl	92.1%	130.4%	98.9%	nt	73.1%[59 µM]	nt
Nc1ccc2c3c(cccc13)CC2	-31.5%	-11.5%	?	-5.2%	39.8µM*	-8.0%
Clc1ccc(CNCCc2ccc3c(c2)OCO3)cc1	25.1µM*	-2.1%	44.7µM*	?	79.4µM*	nt
CCCc1cc(=O)oc2cc(OCC(=O)N3CCN(Cc4ccc5c(c4)OCO5)CC3)ccc12	-31.9%	22.8%	50.1µM*	-2.0%	-36.0%	nt
CCOC(=O)c1c(NC(=O)C(c2ccccc2)c2ccccc2)sc2c1C1CCN2CC1	?	0.5%	?	?	50.1µM*	-24.8%
COc1cc2c(c3oc4cccc(O)c4c(=O)c13)C1C=CO[C@@H]1O2 (some centres not stated)	nt	nt	nt	1.4%	nt	nt
NCCCNCCSP(=O)(O)O	nt	nt	nt	9.1%	-6.4%[12.7 µM]	nt
CCCN(CCC)C1CCc2ccc(O)cc2C1 (configuration not stated)	-11.5%	41.0%	9.1%	17.1%	36.5%[12.7 µM]	3.7%
COc1ccc(C=C2C(=O)N(C)C(=O)N(C)C2=O)cc1COc1ccc(NC(C)=O)cc1	-17.1%	-2.8%	?	39.8µM*	44.7µM*	-8.0%
Clc1ccc2c(c1)CCc1cccnc1C2=C1CCNCC1	nt	nt	?	-20.7%	-1.2%[59 µM]	nt
COc1ccccc1C=C1C(=O)NC(=S)NC1=O	20µM*	?	nt	nt	nt	nt
C=CCn1c(O)c(Cc2ccc(OCC)cc2)c(=O)[nH]c1=O	31.6µM*	-11.8%	0.5%	0.2%	2.9%	nt
C[C@@H]1CC2(CCCC[N+]2(C)C)C[C@H]1C	?	-2.2%	-17.1%	18.1%	11.2µM*	nt
